# Source: PubChem (National Center for Advancing Translational Sciences (NCATS))
# N370S GC mod – qHTS Assay for Inhibitors and Activators of N370S glucocerebrosidase as a Potential Chaperone Treatment of Gaucher Disease. Lysosomal acid glucosylceramidase (Homo sapiens), P04062. N370S GC spleen homogenate, 4MU-glucoside fluorescence. Potency, µM (series often up to 59.4 µM), inactives show top-dose activity change, negative = inhibition, usual class: inhibitors. hit rate 0.092% among 330,000;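 also: potency is read from the fitted curve at half-maximal effect; 0% = full enzyme activity and -100% = no enzyme basal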
# TCR act – Activators of T cell receptors: qHTS campaign; primary human leukocytes, anti-CD3, IL-2 HTRF, 48 h; Potency, µM (top dose mostly 9.22 µM), for the others: top-dose activation of IL-2 secretion, hits mostly activators; 330,000 tested, under 10 active; AID 504894, 2011; also: % of control where 0% means no effect
#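 IL-2 release read by HTRF sandwich (Eu cryptate donor, d2 acceptor, 665 nm emission) after 48 hr exposure of primary human leukocytes to compound together with anti-CD3 beads in the absence of co-stimulatory signals.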
# p53 reactivator – qHTS assay for re-activators of p53 using a Luc reporter | AID 504706, 2011 | hit rate 0.063% among 320,000 | H1299 p53-A138V BP100-luciferase reporter, luminescence, 24 h | Potency, µM (highest dose often 92.2 µM), for inactives: at the highest dose activity change, positive = activation, hits mostly activators; also: potency is read from the fitted curve at half-maximal effect; % of control where 0% means no effect; nearly all actives have a fitted effect of over 45% in size
#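 p53-null H1299 cells stably carrying temperature-sensitive p53-A138V and a BP100-luciferase reporter were pinned with compounds (4-point, 1:5 series) and held 24 hrs at 37 deg C. Luminescence was read 10 min after detection reagent.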
# TSHR antagonist – Antagonists of the Thyroid Stimulating Hormone Receptor: HTS campaign. TSHR-expressing cells, TSH-stimulated cAMP HTRF, 2 h; hits give low values. AID 504810, 2011. hit rate 0.2% among 330,000. activity change, negative = inhibition, % at 11.5 µM;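 active = activity change below a set negative limit, meaning inhibition stronger than a set level, cut at about -70% in these data; inconclusive = activity change between two set negative limits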; also: % is scaled to controls: 0 for no effect and ±100 for the full control effect
# Target sequence (P16473 whole entry, looked up): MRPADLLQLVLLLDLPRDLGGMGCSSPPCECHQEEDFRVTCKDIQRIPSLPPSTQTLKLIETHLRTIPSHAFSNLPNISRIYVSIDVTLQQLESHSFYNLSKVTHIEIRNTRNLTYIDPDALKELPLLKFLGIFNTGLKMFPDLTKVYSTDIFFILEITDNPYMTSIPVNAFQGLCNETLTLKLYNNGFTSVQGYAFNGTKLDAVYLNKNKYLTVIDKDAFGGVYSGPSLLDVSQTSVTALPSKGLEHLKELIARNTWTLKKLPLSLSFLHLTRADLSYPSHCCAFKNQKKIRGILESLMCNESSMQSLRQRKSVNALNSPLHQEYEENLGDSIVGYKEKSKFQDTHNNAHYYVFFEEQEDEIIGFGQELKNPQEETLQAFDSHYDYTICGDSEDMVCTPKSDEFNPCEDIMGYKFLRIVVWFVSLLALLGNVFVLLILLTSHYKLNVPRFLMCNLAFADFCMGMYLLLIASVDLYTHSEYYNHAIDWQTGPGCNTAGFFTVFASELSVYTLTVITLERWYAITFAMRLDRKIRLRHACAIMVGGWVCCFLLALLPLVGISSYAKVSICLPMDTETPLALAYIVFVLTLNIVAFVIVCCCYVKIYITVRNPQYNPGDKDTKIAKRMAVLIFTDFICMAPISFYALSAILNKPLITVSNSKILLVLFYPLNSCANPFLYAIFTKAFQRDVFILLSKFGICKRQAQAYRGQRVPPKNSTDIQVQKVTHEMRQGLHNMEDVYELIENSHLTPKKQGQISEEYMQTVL
#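 Antagonism was scored as loss of TSH-driven cAMP in TSHR cells, stimulated with 4nM TSH (EC80) for 2 hours at 37 deg C and detected by homogeneous HTRF competition immunoassay.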
# BRCA1 expr up – qHTS Assay to Identify Small Molecule Activators of BRCA1 Expression | AID 624202, 2012 | Potency, µM (top dose mostly 46.1 µM), without a hit: at the highest dose activation, actives largely listed as activators | hit rate 1.1% among 380,000 | MCF7-BRCA1-FFLuc reporter, luminescence, 48 h; response scale: scaled: vehicle 0%, 10 µM genistein 100%; also: potency is read from the fitted curve at half-maximal effect; nearly all actives have a fitted effect of over 80% in size
#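 Reporter cells (MCF7, BRCA1 promoter-firefly luciferase) received library compounds across a concentration series for 48 h. End-point luminescence was measured and concentration-effect curves derived after normalization.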
# GLS inhibitor – qHTS for Inhibitors of Glutaminase (GLS); Glutaminase kidney isoform, mitochondrial (Homo sapiens), O94925; GLS enzymatic activity, qHTS titration; Potency, µM (titrated, usually from 45.5 µM), for inactives: top-dose activity change, negative = inhibition, hits mostly inhibitors; hit rate 0.21% among 410,000; also: potency is read from the fitted curve at half-maximal effect; % is scaled to controls: 0 for no effect and ±100 for the full control effect
#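 Enzyme dispensed in phosphate buffer (45 mM, pH 8.2, 0.02% Tween-20), compounds pinned in, then 1 mM L-glutamine solution and the glutamate oxidase–HRP–Amplex Red mix added; fluorescence read immediately and again after 30 min at room temperature.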
# * hit, by the source's call; u = inconclusive; x = no result given; [ ] = another dose, or the depositor's remark. The list is not random: actives were taken first. Their share in the collection is about 1.4%. Unless noted, calls follow the shape of the dose curve; as a rule, active = well fitted curve in the direction sought with a large enough effect; inconclusive = small, poorly fitted or top-dose-only effect, or another doubt; inactive = no such curve, though single readings can be large; an effect the other way counts as inactive or inconclusive.
SMILES,N370S GC mod,TCR act,p53 reactivator,TSHR antagonist,BRCA1 expr up,GLS inhibitor
COc1ccc(C2OC(=O)CC2C(=O)NCc2ccc(Cl)cc2)cc1OC (stereo not drawn),-2%,3%,14%,-2,8.9µM*,2%
CN(c1nc(-c2ccc(Br)cc2)cs1)C1CCS(=O)(=O)C1 (stereo not drawn),-1%,2%,u,-12,11µM*,3%
CCCCOc1ccc(C(=O)N=c2sccn2C)cc1OC,-1%,3%,17%,-4,4µM*,5%
CC(=O)N1CCN(C(=O)c2ccc(-c3ccccc3Cl)o2)CC1,x,9%,u,3,11µM*,8%
CC(=O)NC(=S)Nc1ccc(NC(=O)c2cccs2)cc1,8%,-7%[46.1 µM],u,-4,107%,8%
CCOc1ccc(Sc2cc(C(=O)NC(C)c3ccccc3)c3ccccc3n2)cc1 (stereo not drawn),x,x,x,x,x,-4%
O=C1/C(=C/c2ccc(O)c(O)c2)Oc2ccccc21,3%,x,x,x,x,x
CCOC(=O)c1c(Nc2ccc(O)cc2)nnc(-c2ccccc2)c1-c1ccccc1,x,x,x,x,-20%,0%
CCCCCC1Nc2cc(C(F)(F)F)c(S(N)(=O)=O)cc2S(=O)(=O)N1 (stereo not drawn),x,x,x,x,x,1%
O=C(Nc1cccc([N+](=O)[O-])c1)c1ccc2c(c1)OCCO2,1%,1%[46.1 µM],24%,-5,13µM*,-6%
O=C(CCCOc1ccccc1)Nc1ccc(Br)cc1,x,-9%,x,x,-4%,10%
N#CC1=C(N)N2C(=C(C#N)C1c1ccc(Br)cc1)Nc1ccccc12 (stereo not drawn),-25%,7%[46.1 µM],25%,-79*,-81%,9%
Cc1cc(NC(=O)c2cccc(Br)c2)n[nH]1,-22%,1%,u,5,11µM*,1%
O=C(C[n+]1ccccc1Cl)c1ccc2c(c1)CCCC2,x,x,x,x,59%,x
O=C(c1cc2cc(Br)ccc2o1)N1CCCCC1,12%,0%,-10%,-23,4.5µM*,-3%
O=c1cc(-c2ccccc2F)oc2ccccc12,u,0%[46.1 µM],u,-5,13µM*,-6%
c1ccc(-c2ccc(-c3csc4ncnc(Sc5nnnn5-c5ccccc5)c34)cc2)cc1,x,x,x,x,-3%,x
O=C(CCSc1ccccc1)Nc1ccc(OCc2ccccc2)cc1,10%,5%,-5%,-4,11µM*,1%
N/C(=N\C(=S)Nc1ccc2c(c1)OCO2)c1ccccc1,x,x,x,x,4.5µM*,-12%
Cn1cnc2c1c(=O)n(Cc1ccc(F)cc1Cl)c(=O)n2C,5%,0%,9%,6,-4%,8.9µM*
O=C(c1cccc(F)c1)N1CCN(Cc2ccc3c(c2)OCO3)CC1,-14%,x,x,-42,7%,4%
c1ccc(-c2nnc(-c3ccccc3)o2)cc1,7%,-19%,u,-8,79%,1%
COc1ccc2c(c1)cc1c(=O)n(CC(=O)NCCCN3CCOCC3)nc(C)n12,-2%,4%,0%,13,-3%,-3%
CCc1ccc(C(=O)N2CCCC2)s1,8%,2%,10%,16,15%,-1%
c1ccc(OCCOc2ncnc3sccc23)cc1,0%,0%,u,-3,7.1µM*,5%
SMILES,N370S GC mod,TCR act,p53 reactivator,TSHR antagonist,BRCA1 expr up,GLS inhibitor
O=C(NCCC(=O)N1CCCCC1)c1ccc(Br)cc1,u,4%,u,-11,10µM*,-20%
O=C(CSc1nc2ccccc2o1)Nc1nc2ccccc2s1,2%,1%,u,5,4%,1%
CCOP(=O)(OCC)C(=Cc1cc(C(C)(C)C)c(O)c(C(C)(C)C)c1)P(=O)(OCC)OCC,0%,x,x,x,x,x
O=C(CNC(=O)c1ccccc1Cl)N/N=C/c1ccc2c(c1)OCO2,-2%,-6%,9%,3,-2%,-3%
CCn1c(SCC(=O)NCc2ccco2)nnc1-c1cccc(N(C)C)c1,x,x,x,x,-1%,x
O=C(C[n+]1cccc(Cl)c1)c1ccc(F)cc1,x,x,x,x,0%,x
COc1cccc(/C=N/Nc2nc3ccccc3[nH]2)c1O,-18%,9%,15%,-2,-67%,3%
COc1ccc(-c2csc(NC(=O)COC(=O)C3=COCCO3)n2)cc1,3%,-4%,13%,-18,5µM*,-3%
Cc1c(C#N)c(NC(=O)COC(=O)c2cc(Cl)c3c(c2)OCCCO3)n(Cc2ccco2)c1C,x,x,x,x,12%,x
CCCCC(=O)Nc1cnc(NC(=O)c2ccco2)cc1C,1%,1%,30%,-5,11µM*,0%
COc1cccc(/C=C/C(=O)NCC2CCCCC2)c1,x,-1%,x,x,53%,-1%
Cn1c(=O)c2sccc2n2c(CCCC(=O)Nc3ccc(Oc4ccc(Cl)cc4)cc3)nnc12,x,x,x,x,x,2%
c1ccc(CSc2nc3ncccn3n2)cc1,x,0%,u,-6,2.5µM*,-7%
CN(C)c1ccc(/C=C2\C=Cc3ccccc32)cc1,x,x,x,x,3.5µM*,x
COc1ccc(CC(=O)n2[nH]c(=O)ccc2=O)cc1OC,-1%,-2%,11%,2,0%,10µM*
O=C(CSCc1ccccc1F)NCc1ccccc1,12%,14%,0%,28,7.1µM*,2%
CCNC(=O)c1sc2cc(C)ccc2c1Cl,24%,1%,3%,-30,7.1µM*,-1%
N/C(=N\N=C\c1ccc(Br)o1)c1nonc1N,-20%,0%,15%,-3,10µM*,12%
CCC(=O)N1CCC(c2ccc(OC)cc2)=N1,7%,2%[46.1 µM],u,10,11µM*,1%
COC(=O)c1ccc(NC(=O)c2nc(SCc3ccccc3F)ncc2Cl)cc1,x,x,x,x,2%,x
Cc1ccc(S(=O)(=O)N2CCN(c3nc(-n4ccnc4)nc4ccccc34)CC2)cc1,x,x,x,x,30%,x
CC(=O)Nc1ccc(NC2=C/C(=N/S(=O)(=O)c3cccs3)c3ccccc3C2=O)cc1,2%,2%,-11%,u,-102%,1%
COc1ccc(C2=NOC(CNC(N)=S)C2)cc1 (stereo not drawn),1%,-2%,u,0,3.2µM*,7%
Nc1c(C(=O)N2CCCC2)sc2nc(-c3ccccc3)ccc12,-8%,-2%,6%,-4,5.6µM*,-4%
CCN(c1ccccc1)c1ncnc2c1cnn2-c1ccccc1,14%,-6%,u,11,5µM*,1%
